According to PubChem BioAssay AID1240 (Sanford-Burnham Center for Chemical Genomics, 2008):
About 800 (1.6%) of roughly 50,000 compounds showed an effect of 50% or more. What follows is part of a selection rich in strong results, with near analogues and random picks from the rest.

Each molecule was assayed against Bcl-2-like protein 10 (Homo sapiens) (UniProt Q9HD36) (assay: TR3 peptide-Bcl-B binding displacers, biochemical primary FP assay, phenotype converters (AID 1240;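 further: 0% = Bcl-B with tracer peptide and DMSO and 100% = tracer peptide lacking Bcl-B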)). Conditions: GST-Bcl-B / FITC-TR3 peptide fluorescence polarization; stronger effect = higher value; compound at 3.75 mg/L.
Bcl-2-like protein 10 (Homo sapiens), sequence (Q9HD36 whole entry, looked up): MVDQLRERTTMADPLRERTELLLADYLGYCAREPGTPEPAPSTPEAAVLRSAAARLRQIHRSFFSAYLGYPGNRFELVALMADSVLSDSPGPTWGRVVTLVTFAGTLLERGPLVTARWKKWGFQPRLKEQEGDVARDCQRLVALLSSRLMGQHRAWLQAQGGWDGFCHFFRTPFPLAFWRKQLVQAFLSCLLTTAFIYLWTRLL

Row | Structure (SMILES) | displacement [%]
1 | O=C1CC(c2ccccc2)CC(O)=C1C=NCc1ccc2c(c1)OCO2 (stereo not drawn) | -2.5
2 | Cc1cc(NC(=O)c2cc(-c3ccccc3)nc3ccccc23)no1 | 3.8
3 | C=CCn1c(C)c(/C=C(/C#N)C(=O)Nc2ccc(OC)cc2)c2ccccc21 | -6.6
4 | CC(C)C1=NN2C(=N)/C(=C/c3cc(Cl)ccc3OCc3ccccc3)C(=O)N=C2S1 | -7.4
5 | CCCC(C)NC(=O)c1ccc(Cl)c([N+](=O)[O-])c1 (stereo not drawn) | -0.1
6 | COc1cccc(CN2CCN(C(=O)c3cccc(Cl)c3)CC2)c1 | 3.6
7 | CN(c1ccccc1C(=O)O)C1SC(=O)N(c2ccccc2)C1=O (stereo not drawn) | 138
8 | Cc1ccc(C(=O)Nc2ccc(N3CCOCC3)cc2)cc1C | 0.3
9 | CSc1ccc(Cl)c(C(=O)Nc2ccc(Cl)cn2)c1 | -39.3
10 | CCOc1ccc(Br)cc1C=Nc1c(C)n(C)n(-c2ccccc2)c1=O | -1.8
11 | CCOc1ccc(/C=C2/SC(NC(C)=O)=NC2=O)cc1 | 132
12 | C=CCc1ccccc1OCCn1cc(C=C2C(=O)NC(=O)NC2=O)c2ccccc21 | -6.7
13 | O=C1/C(=C/c2cccc(Br)c2)SC(=S)N1Cc1ccco1 | 3.6
14 | CC(C)(C)NC(=O)c1ccccc1N(Cc1ccccc1)S(=O)(=O)c1ccccc1 | -1.7
15 | CN(C)c1ccc(NS(=O)(=O)c2ccc(N3C(=O)CCC3=O)cc2)cc1 | 19.2
16 | C=CCN1C(=O)/C(=C\c2ccc3c(c2)OCO3)C(=O)NC1=S | 4.4
17 | COc1ccc(-n2c(O)c(C=Nc3cccc(Cl)c3)c(=O)[nH]c2=O)cc1 | 14.2
18 | O=C(/C=C/c1ccc(-c2cccc(Br)c2)o1)c1ccco1 | 11.8
19 | Cc1ccc(OCC(=O)O/N=C(\N)c2ccncc2)c(C)c1 | 2.5
20 | COc1cc(/C=N/NC(N)=O)ccc1OCC(=O)N1CCCCC1 | -4.4
21 | COc1ccc(C2C(C(=O)c3cccs3)=C(O)C(=O)N2c2nncs2)cc1 (stereo not drawn) | 143
22 | C=C(C)COc1ccc2cc(-c3nc4ccccc4s3)c(=O)oc2c1 | 66.5
23 | O=C(Nc1ccc(Br)cc1)c1ccccc1C(F)(F)F | 23.2
24 | CCc1cc2c(C)cc(=O)oc2cc1OC(C)=O | 10.1
25 | O=C1NC(=O)N(c2ccc(Cl)cc2)C(=O)/C1=C\c1ccc(-c2ccc([N+](=O)[O-])cc2)o1 | 105

Row | Structure (SMILES) | displacement [%]
26 | COC(=O)C1=C(C)N(c2ccccc2)/C(=C\c2ccc(OCC(=O)Nc3ccccc3OC)cc2)C1=O | 55.5
27 | NC(=O)c1ccc(NC(=O)CCN2C(=O)c3ccccc3C2=O)cc1 | 26.7
28 | CC1=C(C#N)C(=O)NC(=O)/C1=C\c1ccc(-c2cccc(Cl)c2)o1 | 24.7
29 | COc1ccc(C(=O)Nn2cc3cc([N+](=O)[O-])ccc3n2)cc1 | -9.5
30 | Cc1ccc([N+](=O)[O-])cc1S(=O)(=O)N1CCOCC1 | 5.1
31 | COc1cccc(N=Cc2c(O)n(-c3cc(OC)ccc3OC)c(=O)[nH]c2=O)c1 | -2
32 | N#C/C(=C\c1ccc(-c2ccc(Cl)cc2)o1)c1ccccc1 | 130
33 | O=C(Nc1cccc(-c2nc3cc(Cl)ccc3o2)c1)c1cccc([N+](=O)[O-])c1 | -3.3
34 | O=C1NC(=O)N(c2ccc(Cl)cc2)C(=O)/C1=C/c1ccc(-c2ccc(Cl)cc2[N+](=O)[O-])o1 | 10.6
35 | O=C1C(=Cc2ccccc2)C(=O)c2ccccc21 | 17.6
36 | COc1ccc(C2CC(=O)C3=C(C2)Nc2ccccc2NC3c2ccc(NC(C)=O)cc2)cc1OC (stereo not drawn) | -4.9
37 | O=C(/C=C/c1ccco1)Nc1ccc(-c2nc3ncccc3o2)cc1 | -8.2
38 | CC(=O)Oc1ccc2c(c1)oc(=O)c1c3cc(OC(C)=O)c(OC(C)=O)cc3oc21 | 12.7
39 | CCOc1cccc(-c2cc(C(=O)N3CCN(C)CC3)c3ccccc3n2)c1 | -5.5
40 | COc1cc(OC)c([N+](=O)[O-])cc1/C=C1\C=C(c2ccc(Br)cc2)OC1=O | 49.1
41 | CNc1c(Cl)c(Cl)c(Cl)c2c1C(=O)c1ccccc1C2=O | 11.2
42 | O=C(NNC(=O)c1cc([N+](=O)[O-])ccc1Cl)c1ccc([N+](=O)[O-])cc1 | -4.8
43 | O=C1NC(=Nc2ccc(F)cc2)S/C1=C\c1ccco1 | 32.8
44 | COC(=O)C1=C(C)N(c2ccccc2F)C(=O)/C1=C\c1ccccc1F | 112
45 | Cc1cccc(NC(=O)CCCN2C(=O)c3cccc4cccc(c34)C2=O)n1 | 0.6
46 | COc1ccc(OC)c(/C=N/NC(=O)CSc2ncccn2)c1 | 1.1
47 | CN1CCN(Cc2c(O)ccc3c4c(c(=O)oc23)CCC4)CC1 | -0.5
48 | COCCOC(=O)c1ccc(NC(=O)COc2cccc(C)c2C)cc1 | 1.9
49 | O=C(CC1S/C(=N\N=C\c2ccco2)NC1=O)Nc1ccc(C(=O)O)cc1 (stereo not drawn) | -0.3
50 | C=CCNC(=O)c1ccc(OCc2ccccc2)cc1 | 10.2

Row | Structure (SMILES) | displacement [%]
51 | COc1cc(/C=C2\C=C(c3ccc(C)cc3)OC2=O)ccc1OC(C)=O | 59.2
52 | O=C1/C(=C/c2ccc(-c3ccc([N+](=O)[O-])cc3)o2)SC(=S)N1Cc1ccccc1 | 9.4
53 | CC(/C=C1\SC(N2CCN(C3=NC(=O)/C(=C\C(C)=C\c4ccccc4)S3)CC2)=NC1=O)=C\c1ccccc1 | -9
54 | COc1ccc(OC)c(N=Cc2c(O)n(-c3ccccc3C)c(=O)[nH]c2=O)c1 | 7.3
55 | CCN(CC)C(=O)Cc1ccc2c3c(cccc13)CC2 | 12.7
56 | Cc1ccc(N2C(=O)NC(=O)/C(=C\c3ccsc3)C2=O)cc1 | 66.1
57 | CN1C(=O)C(=Cc2ccc(-c3ccc(Cl)c(Cl)c3)o2)C(=O)N(C)C1=O | -3.8
58 | Cc1ccc(CN2CCN(N=Cc3c(O)ccc4ccccc34)CC2)c(C)c1 | 0.3
59 | CCOc1cc(/C=C2/SC(=S)N(C)C2=O)ccc1OC(=O)c1ccc(C)cc1 | 62.3
60 | COc1cc(C=O)ccc1Oc1ccc([N+](=O)[O-])cc1 | 5
61 | O=c1[nH]c(=O)n(-c2ccc(Br)cc2)c(O)c1C=C1C=CC=N1 | 123
62 | CCOc1ccc(C(=O)Nc2ccc([N+](=O)[O-])cc2)cc1Cl | -9.7
63 | O=C1NC(=S)S/C1=C\c1ccc(Oc2ccc([N+](=O)[O-])cn2)cc1 | 61.8
64 | Cc1ccc2nsnc2c1NC(=O)c1ccc(-c2cccc([N+](=O)[O-])c2)o1 | 105
65 | Cc1cccc(NC(=O)CN(c2ccc(C(C)C)cc2)S(=O)(=O)c2ccccc2)c1 | 2.4
66 | COc1cc(C(=O)N2CCN(C)CC2)c([N+](=O)[O-])cc1OC | -0.1
67 | Brc1ccc(Nc2nc(-c3ccncc3)nc3ccccc23)cc1 | 44.4
68 | Cc1ccc(-c2nc3cc(Cl)ccc3o2)cc1NC(=O)c1ccc2ccccc2c1 | 128
69 | CCCCOP(=O)(OCCCC)C(Nc1ccccc1)c1ccc(OC)cc1 (stereo not drawn) | 52.1
70 | O=C(COc1ccc([N+](=O)[O-])cc1)Nc1ccccn1 | -10.4
71 | COC(=O)C1=C(C)N(c2ccc(Cl)cc2)/C(=C\c2ccc(OCC(=O)Nc3ccccc3OC)cc2)C1=O | 10.4
72 | O=C(N/N=C/c1ccc(Br)c([N+](=O)[O-])c1)c1cccs1 | 113
73 | O=C1c2ccccc2-c2onc3ccc(Sc4ccccc4)c1c23 | 17.9
74 | O=C(COc1ccc2ccccc2c1)NCC1CCCO1 (stereo not drawn) | 12.6
75 | COc1ccc(N2C(=O)NC(=O)/C(=C/c3ccc(-c4cccc([N+](=O)[O-])c4)o3)C2=O)cc1 | -12.5

Row | Structure (SMILES) | displacement [%]
76 | COc1ccc(-c2ccc(-c3nnc(-c4cccc(C)c4)o3)cc2)cc1 | -5.4
77 | COc1ccc(-c2nn(-c3ccccc3)cc2C=O)cc1[N+](=O)[O-] | -1.7
78 | O=C1C(=Cc2ccc(-c3ccccc3[N+](=O)[O-])o2)C(=O)c2ccccc21 | -3.3
79 | COc1cc(/C=C2\SC(=S)N(C)C2=O)cc(Br)c1O | -47.9
80 | COc1ccc2ccccc2c1C=Nc1ccc(C)c(I)c1 | -9.7
81 | N#C/C(=C/c1cc([N+](=O)[O-])ccc1Cl)C(=O)Nc1cccc(Br)c1 | -3.3
82 | CCOC(=O)c1ccc(-n2c(C)cc(C=C3C(=O)c4ccccc4C3=O)c2C)cc1 | 11.9
83 | CC(C)COc1ccc(C(=O)Nc2ccc(-c3nc4ccccc4o3)cc2)cc1 | 10
84 | COc1ccc(N2C(=O)NC(=O)/C(=C/c3ccc(OCCOc4ccc(C)cc4)c(OC)c3)C2=O)cc1 | 12.8
85 | CCOC(=O)C1=C(C)N=c2s/c(=C\C=C\c3ccco3)c(=O)n2C1c1ccc(OC)cc1 (stereo not drawn) | 63.9
86 | O=C(NCc1cccnc1)c1cccc(S(=O)(=O)N2CCCCC2)c1 | 2.2
87 | COc1ccc(NC(=O)c2ccc(N(Cc3ccc(Cl)cc3)S(C)(=O)=O)cc2)c(OC)c1 | 26.7
88 | C=CCOc1ccc(/C=C2/C(=O)NC(=O)N(c3cccc(C)c3)C2=O)cc1OCC | 126
89 | O=C(/C=C/c1ccc(-c2ccccc2)o1)c1ccc(F)cc1 | 54.3
90 | O=C1c2ccccc2C(=O)C12OC(c1ccc(Br)cc1)C1(C(=O)c3ccccc3C1=O)C2c1ccc(F)cc1 (stereo not drawn) | 2.6
91 | CCOc1cc(C(=S)N2CCOCC2)cc(Br)c1OC(=O)c1ccc(Cl)cc1Cl | 14.1
92 | CC1CCCCN1C(=O)c1cc2nc(-c3cccs3)cc(C(F)(F)F)n2n1 (stereo not drawn) | 18.3
93 | CN(C)/C=C1/C=C(c2ccccc2)OC1=O | -11.5
94 | O=C(COc1ccc2cc(-c3nc4ccccc4s3)c(=O)oc2c1)OCc1ccccc1 | 53.3
95 | S=c1n(CN2CCOCC2)nnn1-c1ccccc1 | -5.3
96 | CCOC(=O)c1c(NC(=O)COc2ccccc2C)sc(C(=O)Nc2ccccc2F)c1C | -0.6
97 | O=C(/C=C/c1ccccc1)Nc1ccc(O)c(-c2nc3ccccc3o2)c1 | -3.2
98 | CC1=C(C(=O)Nc2ccc(Cl)cc2)C(c2ccc([N+](=O)[O-])cc2)NC(=O)N1 (stereo not drawn) | 124
